Compounds without any hit were thinned out: in the full panel of roughly 83,000, 20% have a hit.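 How to read the values: 0–100, growth inhibition (40 = 60% inhibited); 0, no net growth; -100 to 0, cell death (-40 = 40% of starting cells died; -100 = all dead).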 A number with no mark means an inactive call. The source made the active and inactive calls. The calls were made as follows: active = growth percent below 10; inactive = the rest.

Drawing on PubChem BioAssay (NCI), this text covers growth for 14 molecules.

Some test systems named below: HCT-15 colon; HT29 colon; SNB-75 CNS; SNB-19 CNS; U251 CNS; PC-3 prostate; SK-MEL-5 melanoma; LOX IMVI melanoma; SK-MEL-28 melanoma; UACC-62 melanoma.
Holding throughout (experiment): NCI-60 one-dose screen, 48 h (100 = growth as untreated, 0 = no growth, -100 = all killed)
What all share (conditions): 10 µM unless noted

As for `CC[C@H](C)[C@H](NC(=O)NC(C)(C)C)C(=O)N(C)[C@H](C[C@@H](OC(C)=O)c1nc(C(=O)N[C@@H](Cc2ccccc2)C[C@H](C)C(=O)OC)cs1)C(C)C`, the growth in the test on HCT-15 colon was 9.49% (active); with HT29 colon, 5.85% (active); in the test on SNB-75 CNS it was 34.1%; in the test on SNB-19 CNS it was 47.6%; in the test on U251 CNS, 11.5%; in the test on PC-3 prostate, 11.3%. In addition, the growth is -44.4% (active) with SK-MEL-5 melanoma, 16% with LOX IMVI melanoma and 53.2% with SK-MEL-28 melanoma.
`c1ccc(COc2ccc3[nH]cc(CCN(Cc4ccccc4)Cc4ccccc4)c3c2)cc1`: the growth with HCT-15 colon was 47.2%; with HT29 colon, 83.5%; in the test on SNB-75 CNS it was 89.2%; with SNB-19 CNS it was 104%; with U251 CNS it was 81.6%; in the test with PC-3 prostate, 57.7%. Moreover, the growth in the test on SK-MEL-5 melanoma is 88.3%; in the test with LOX IMVI melanoma, 81.8%; with SK-MEL-28 melanoma, 104%.
Take `COC(=O)[C@@H](C)C[C@H](Cc1ccccc1)NC(=O)c1csc([C@@H](C[C@H](C(C)C)N(C)C(=O)C2(NC(=O)[C@H]3CCCCN3C)CC2)OC(C)=O)n1`: the growth was 20.5% in the test on HCT-15 colon; 9.71% (active) in the test with HT29 colon; 26.5% with SNB-75 CNS; 68.2% in the test with SNB-19 CNS; 4.91% (active) in the test on U251 CNS; 12.3% in the test with PC-3 prostate. Also, the growth in the test with SK-MEL-5 melanoma was -40.2% (active); with UACC-62 melanoma it was 41.1%; in the test on SK-MEL-28 melanoma, 58.7%.
For the molecule `C/C(Cc1ccc(Cl)cc1)=C(\c1ccc(OCCN2CCOCC2)cc1)c1ccc(OC(=O)Cc2ccccc2)cc1`, the growth was 91.1% with HCT-15 colon; 79.5% with HT29 colon; 89.6% in the test with SNB-75 CNS; 101% in the test with SNB-19 CNS; 97.4% in the test on U251 CNS; 81.9% in the test with PC-3 prostate. Moreover, the growth was 95.6% in the test with SK-MEL-5 melanoma, 84.5% in the test on UACC-62 melanoma and 99.7% in the test on SK-MEL-28 melanoma.
For the molecule `C[C@@H]1CCC2[C@@H](C)[C@H](OC(=O)CCC(=O)NCCNC(=O)Cc3cc(=O)oc4cc(N(C)C)ccc34)O[C@@H]3O[C@]4(C)CC[C@@H]1C23OO4` (stereo not given in full), the growth was 7.81% (active) in the test on HCT-15 colon; 26.4% in the test on HT29 colon; 60.9% in the test on SNB-75 CNS; 65% with SNB-19 CNS; 34.4% with U251 CNS; 19.1% in the test with PC-3 prostate. Besides, the results for the growth in the test on SK-MEL-5 melanoma, in the test with UACC-62 melanoma and in the test on SK-MEL-28 melanoma were 33.2%, 31.7% and 57.5%, respectively.
For `COc1ccc2c(c1)c(-c1nc(-c3cn(C)c4ncccc34)cs1)cn2CCCCN1CCCCC1`, the growth in the test with HCT-15 colon was -80.9% (active); in the test on HT29 colon, -72.6% (active); in the test on SNB-75 CNS, 63.9%; with SNB-19 CNS, -1.68% (active); in the test on U251 CNS, -85.6% (active); with PC-3 prostate, -66.3% (active). Besides, the growth with SK-MEL-5 melanoma was -80.4% (active); in the test on LOX IMVI melanoma, -78% (active); in the test on SK-MEL-28 melanoma, -69% (active).
Turning to `CC[C@H](C)[C@H](NC(=O)C12CC(NC(C)=O)(C1)C2)C(=O)N(C)[C@H](C[C@@H](OC(C)=O)c1nc(C(=O)N[C@@H](Cc2ccccc2)C[C@H](C)C(=O)OC)cs1)C(C)C`, the growth is 29.3% in the test on HCT-15 colon; 5.65% (active) in the test with HT29 colon; 44.8% in the test on SNB-75 CNS; 50.9% in the test with SNB-19 CNS; 11.6% in the test on U251 CNS; 15.4% in the test with PC-3 prostate. In addition, the growth is -6.58% (active) in the test on SK-MEL-5 melanoma and 61% in the test with SK-MEL-28 melanoma.
In the case of `COC(=O)[C@@H](C)C[C@H](Cc1ccccc1)NC(=O)c1csc([C@@H](C[C@H](C(C)C)N(C)C(=O)[C@@H](NC(=O)C23CC(NC(C)=O)(C2)C3)C2CC2)OC(C)=O)n1`, the growth in the test with HCT-15 colon is 92%; in the test on HT29 colon it was 20.9%; in the test with SNB-75 CNS, 14%; in the test with SNB-19 CNS, 65.3%; in the test with U251 CNS it was 33.1%; in the test on PC-3 prostate, 44.4%. Also, the growth with SK-MEL-5 melanoma was 30.5%; with LOX IMVI melanoma it was 31.7%; in the test with SK-MEL-28 melanoma it was 61.3%.
In the case of `C[n+]1c(/C=C/c2ccc(N(CCCl)CCCl)cc2)sc2ccccc21`, the growth in the test on HCT-15 colon was 82.2%; in the test on HT29 colon, 40.9%; in the test with SNB-75 CNS, 74.5%; in the test with SNB-19 CNS, 60.9%; in the test on U251 CNS, 30.1%; in the test on PC-3 prostate, 36%. Further, the growth is 61.1% in the test with SK-MEL-5 melanoma, 36.6% in the test with LOX IMVI melanoma and 81.4% in the test with SK-MEL-28 melanoma.
On to `Nc1cc2nc3ccccc3nc2cc1N`, for which the growth with HCT-15 colon was 88.5%; in the test on HT29 colon, 105%; in the test on SNB-75 CNS it was 85.5%; in the test with SNB-19 CNS, 85.6%; in the test on U251 CNS, 77.2%; in the test with PC-3 prostate, 79.3%. Further, the growth with SK-MEL-5 melanoma was 87%; in the test with LOX IMVI melanoma it was 80.8%; in the test with SK-MEL-28 melanoma it was 129%.
Consider `c1cnc2[nH]cc(-c3csc(-c4cn(CCCCN5CCCCC5)c5ccccc45)n3)c2c1`, for which the growth in the test with HCT-15 colon was 51%; in the test with HT29 colon, 34.4%; in the test on SNB-75 CNS, 70.3%; in the test with SNB-19 CNS it was 90.4%; in the test on U251 CNS, 86.3%; in the test with PC-3 prostate it was 63.1%. For the same molecule, the growth in the test with SK-MEL-5 melanoma is 70.4%; with LOX IMVI melanoma it was 84.2%; in the test on SK-MEL-28 melanoma, 83%.
Regarding `N#C[Se]CCN1C(=O)c2ccccc2C1=O`, the growth in the test on HCT-15 colon was 53.2%; in the test on HT29 colon it was 13.9%; in the test on SNB-75 CNS it was 2.39% (active); in the test on SNB-19 CNS, 38%; in the test on U251 CNS, 27.4%; in the test with PC-3 prostate it was 41.8%. Besides, the growth with SK-MEL-5 melanoma was 1.73% (active); in the test on UACC-62 melanoma, 22.7%; in the test on SK-MEL-28 melanoma, 25.9%.
On to `OCc1ccc2c(c1)OCO2`, for which the growth in the test on HCT-15 colon is 104%; in the test with HT29 colon it was 96.4%; with SNB-75 CNS it was 84.5%; with SNB-19 CNS, 104%; in the test with U251 CNS, 95.8%; in the test with PC-3 prostate, 94.3%. Further, the growth with SK-MEL-5 melanoma was 102%; in the test on LOX IMVI melanoma, 95.3%; in the test with SK-MEL-28 melanoma, 108%.
For the molecule `CC(C)CCC(=O)O[C@H]1CC[C@H]2[C@@H]3CCC4=CC(=O)CC[C@]4(C)[C@H]3CC[C@]12C`, the growth is 97.4% in the test on HCT-15 colon; 106% in the test with HT29 colon; 82.6% in the test on SNB-75 CNS; 105% with SNB-19 CNS; 99.2% with U251 CNS; 92.8% in the test on PC-3 prostate. Moreover, the values for the growth in the test on SK-MEL-5 melanoma, with LOX IMVI melanoma and in the test with SK-MEL-28 melanoma were 96.5%, 97.9% and 99.8%, respectively.
